# Laboratory results published in ChEMBL document CHEMBL3988442, “University of Dundee, Small-Polar-MMV Screening Library” (2021).
# How the values were obtained:
# [1] = biological target: T1, Aspartate--tRNA(Asp/Asn) ligase (Mycobacterium tuberculosis (strain ATCC 25618 / H37Rv)) (UniProt P9WFW3); assay: Assay for Asp RNA synthetase-1 from Mycobacterium tuberculosis; type: functional; set-up: scale not given: direction of the effect not stated beside the values; conditions: 30 µM; further: in the data most compounds retested in dose-response had high values
# T1 sequence (whole entry): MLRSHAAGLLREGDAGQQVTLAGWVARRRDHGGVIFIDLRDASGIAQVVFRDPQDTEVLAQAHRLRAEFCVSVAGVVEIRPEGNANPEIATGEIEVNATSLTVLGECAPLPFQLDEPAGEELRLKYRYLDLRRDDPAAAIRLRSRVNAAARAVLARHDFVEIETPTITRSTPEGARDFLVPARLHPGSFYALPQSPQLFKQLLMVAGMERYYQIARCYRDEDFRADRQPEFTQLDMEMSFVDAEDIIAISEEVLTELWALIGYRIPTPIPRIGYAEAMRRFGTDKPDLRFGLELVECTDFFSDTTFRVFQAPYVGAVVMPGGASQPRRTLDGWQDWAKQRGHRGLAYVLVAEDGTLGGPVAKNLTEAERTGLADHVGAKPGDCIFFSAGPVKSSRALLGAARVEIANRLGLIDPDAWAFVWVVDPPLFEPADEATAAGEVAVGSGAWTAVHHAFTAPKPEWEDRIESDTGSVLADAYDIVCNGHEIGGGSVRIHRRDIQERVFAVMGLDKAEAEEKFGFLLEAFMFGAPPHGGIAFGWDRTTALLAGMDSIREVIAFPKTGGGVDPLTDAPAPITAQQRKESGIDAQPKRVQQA
# [2] = biological target: Shiga toxin 2 (Escherichia coli O157:H7) (UniProt P09385+P09386); assay: E. coli 0.157:H7 Shiga Toxin SOP - stx2 screening assay; type: functional; set-up: scale not given: direction of the effect not stated beside the values; conditions: 30 µM
SMILES,Percent Effect [1] [%],Percent Effect [2] [%]
Cc1ccc(F)cc1S(=O)(=O)N(C)CC(N)=O,2.69,-5.32
CN(c1ccncn1)C1CC2(CCN(C(=O)CCc3cccs3)C2)C1 (configuration not stated),-1.32,-23.3
CN(C)CC(=O)N1CCCC2(CCC(=O)N(CCc3c[nH]cn3)C2)C1 (configuration not stated),0.773,-43.1
O=C1N(c2ccc(Br)cc2)Cc2nc(=O)[nH]n21,-4.79,-34.3
CC(O)CNC(=O)NCc1ccc(N2CCNC(=O)C2)cc1 (configuration not stated),2.09,-86.8
c1csc(-c2nc(CN3CCCC3Cn3cncn3)co2)c1 (configuration not stated),3.68,-0.336
O=C(CN1CC(n2cccn2)C1)NCCCc1ccccc1,0,-22.1
CCN(c1ccc(C(=O)N2CCCC(C)C2)cc1)S(=O)(=O)CC (configuration not stated),-3.34,-10.8
CCCNC(=O)CSc1nnc2[nH]c(=O)cc(CC)n12,-6.58,-11.3
COC(=O)CC(c1ccccc1)c1oc(C)cc(=O)c1O (configuration not stated),-2.11,-6.67
COCCc1noc(CN2CCCCC2Cn2cc(C)cn2)n1 (configuration not stated),-2.46,9.7
Cc1nc(C(=O)N2CCCC2c2c(C)nn(C)c2C)ccc1C#N (configuration not stated),-1.21,-18
Cc1cccc(CN2C[C@@H]3COC[C@]3(CNC(=O)c3ccsc3)C2)n1,-2.88,-15.8
CCc1nc(CN(C(C)=O)C2CCN(Cc3cnc(C)cn3)C2)no1 (configuration not stated),-0.742,-16.6
Cc1ccc(CN2CC(C(=O)N3CCCC3)C3(CCOCC3)C2)s1 (configuration not stated),10.8,-7.63
O=C(O)C1(Cc2cccc(-c3ccc(F)c(F)c3)c2)CCOCC1,4.93,7.92
Cc1noc2nc(C3CCN(Cc4ccncc4)CC3)cc(C(F)F)c12,5.43,-67.8
COCC(c1cccc(C(F)(F)F)c1)N(C)C(=O)c1cc(C)n[nH]1 (configuration not stated),1.86,24.9
Cc1nc(CN2CCc3ncnc(-c4ccc(F)cc4)c3CC2)cs1,-0.199,5.58
COC(=O)[C@H](C)NC(=O)c1cc(-c2cccc(Cl)c2)no1,0.419,5.33
Cc1cnn(CC2CCCN2c2nn3cc(C)nc3s2)c1 (configuration not stated),-9.79,-13.5
CCN1CCN(C(=O)c2cc(C(=O)OC)nn2-c2ccccc2)CC1,2.94,26.1
COCCN1CCN(CCS(=O)(=O)C(F)(F)F)CC1C (configuration not stated),-2.33,96.7
Cn1cc(C2CC(=O)NC23CCN(CC2CC2)CC3)cn1 (configuration not stated),-4.05,-21.4
Cc1ccccc1C1(C(=O)NCCN2CCCC2)CCOCC1,11.1,12.4
CO[C@H]1CCN(C(=O)Cc2ccccn2)[C@H]1Cc1ccncc1,3.54,-1.46

SMILES,Percent Effect [1] [%],Percent Effect [2] [%]
Cn1ccnc1CN1CCC2(CC1)CC(Oc1cccnc1)C2,0.874,-18.2
Cc1ccc(F)c(OC2(C(=O)O)CCN(C(=O)N3CCCC3)CC2)c1,-1.17,-2.51
COC(=O)N1CCCC(C(=O)NCc2cc3cccc(OC)c3o2)C1 (configuration not stated),-0.457,14.7
Cc1noc(C)c1CN1CC[C@H]2OCC[C@@H](C(=O)N3CCCO3)[C@@H]2C1,-1.14,-15.4
Cc1nccn1CCCC(=O)N1CCC(Nc2cccnn2)CC1,-0.211,-6.43
CCc1cnc2c(c1Nc1ccc(OC)cc1)c(=O)n(C)c(=O)n2C,0.831,-12.8
Cc1cc(C(=O)NCCN2CCCC(C)C2)nn1C (configuration not stated),-4.16,11.8
CC(=O)N1CCCC1c1nccc(C)n1 (configuration not stated),0.191,0.898
CCc1nc(C(=O)N2CCCC2)nn1-c1ccccc1Cl,-1.24,6.73
Cc1ccc2cc(CNCCCN3CCOCC3)c(=O)[nH]c2c1,-2.01,-12.7
CCn1ccnc1CN1CCN(Cc2ccccn2)CC1C (configuration not stated),-1.39,-13.6
COCCN1C[C@@H]2CN(C(=O)[C@H]3CCCO3)C[C@@H]2C1=O,-1.41,-16.3
CCCN1CCC(NC(=O)c2ccc(F)cc2I)CC1,-6.77,2.29
Cc1ccsc1CN(C)C(=O)Cn1nc(-c2ccc(F)cc2)oc1=O,10.3,-7.45
Cc1ncsc1C(=O)N(C)CCc1ccncc1,-1.68,19.9
Cc1ccc(N2CCC3(CCCN(C(=O)c4cccnc4)C3)C2)nn1 (configuration not stated),8.13,-11
CC(C)c1nnc(NC(=O)NCc2ccc(CO)c(F)c2)s1,1.21,0.535
Cc1cc(NC(=O)c2nc(N3CCCC3)ncc2Cl)nc(C(C)C)n1,2.49,-23.7
CCn1cnnc1C1CCN(C(=O)c2ccc(C(=O)OC)s2)CC1,-7.04,7.28
CCn1cc(Br)c(C(=O)NCc2cnn(C)c2)n1,-2.73,-41.5
COCCNC(=O)NCCc1ccn(-c2ccccc2)n1,-4.41,3.32
CC(NC(=O)CNCCn1cccn1)c1ccc2c(c1)OCCO2 (configuration not stated),-3.06,8.04
Cc1cc(-c2cnc(N3CCN(C)CC3)nc2-c2ccc(C)s2)on1,-3.23,-24.7
CO[C@H]1CCN(c2ncccn2)[C@H]1Cc1ccccc1,1.75,-19.4
CC(C)N1CC(C(=O)NCCc2csc(-c3ccncc3)n2)CC1=O (configuration not stated),2.56,-26.5
